Experimental data taken from PubChem BioAssay.
Activity calls are given as the source filed them.

What was measured:
[1] = test system: PRMT1 (protein arginine N-methyltransferase 1); assay: small molecules binding arginine methyltransferase PRMT1 – biochemical, small-molecule microarray, 635 nm fluorescence, primary screen (AID 1088); conditions: higher = more signal;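 further: binding of Prmt1 protein to compounds spotted on small-molecule microarray slides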
[2] = growth effects on S. cerevisiae YJM789 – YJM789 clinical isolate, OD600, 24 h, basal, primary screen (AID 1089); conditions: higher = more signal, called active from +8 up or from −8 down;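 further: growth of clinical yeast isolate S. cerevisiae YJM 789 seeded 1000 cells per well; test concentration not given here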
[3] = S. pombe growth modifiers, basal conditions – strain 972, OD600, 24 h, no modulator, primary screen (AID 1090);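 further: basal condition with compound alone and no growth modifier present; test concentration not given here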; conditions: S. pombe 972 growth, higher = more signal, called active from +8 up or from −8 down
[4] = budding yeast growth modifiers under rapamycin – strain BY4716, OD600, 96 h, primary screen (AID 1091); further: test concentration not given here; conditions: S. cerevisiae BY4716 + rapamycin, higher = more signal, called active from +8 up or from −8 down
[5] = target: Torsin-1A-interacting protein 2 (Homo sapiens) (UniProt Q8NFQ8); assay: small molecules binding lysate-expressed LULL1 – cell lysate, human LULL1 lysate, 635/667 nm fluorescence, primary screen (AID 1092); conditions: small-molecule microarray, hLULL1 lysate binding, 635 nm fluorescence; higher = more signal;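 further: probe is lysate of COS7 cells overexpressing human LULL1; score merges per-feature 667 nm fluorescence with signal-to-noise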
[6] = optical density change of DRC41 E. coli – strain DRC41, OD650, 24 h, E. coli filamentation project, primary screen (AID 1093);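 further: MC1000 strain lacking acrAB efflux and sulA so SOS filamentation is blocked; test concentration not given here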; conditions: E. coli DRC41 growth, higher = more signal, called active from +8 up or from −8 down
[7] = probe aLefty2 binding to arrayed compounds – biochemical, biotinylated probe, 635/667 nm fluorescence, primary screen (AID 1094); conditions: small-molecule microarray, higher = more signal;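 further: score merges spot fluorescence near 667 nm with spot signal-to-noise ratio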
[8] = test system: Noggin (protein binding on small-molecule microarray); assay: small molecules binding Noggin protein – biochemical, 635/667 nm fluorescence, primary screen (AID 1095); conditions: 635 nm fluorescence, higher = more signal;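 further: score merges 667 nm feature fluorescence with signal to noise over triplicate slides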
[9] = target: Neurogenic locus notch homolog protein 3 (Homo sapiens) (UniProt Q9UM47); assay: small molecules binding NOTCH3 protein – biochemical, 635/667 nm fluorescence, primary screen (AID 1096); conditions: small-molecule microarray, 635 nm fluorescence, higher = more signal
[10] = probe aEGFR binding to arrayed compounds – biochemical, biotinylated probe, 635/667 nm fluorescence, primary screen (AID 1097); conditions: small-molecule microarray, higher = more signal;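 further: probe is a biotinylated anti-EGFR antibody binding compounds printed on slides; score combines fluorescence near 667 nm and signal to noise of each spot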
[11] = test system: Plasmodium falciparum Sir2 (PF13_0152, Sir2A); assay: Plasmodium falciparum Sir2A binding compounds – biochemical, small-molecule microarray, 635 nm fluorescence, primary screen (AID 1098); conditions: fluorescence 635 nm, higher = more signal;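 further: score merges spot fluorescence intensity with its signal-to-noise ratio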
[12] = probe aDKK1 binding to arrayed compounds – biochemical, biotinylated probe, 635/667 nm fluorescence, primary screen (AID 1099); conditions: small-molecule microarray, higher = more signal;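 further: score merges 667nm spot fluorescence with signal to noise across triplicate slides; reference of the scale not given here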
[13] = probe aCHRDL2 binding to arrayed compounds – biochemical, biotinylated probe, 635/667 nm fluorescence, primary screen (AID 1100); conditions: small-molecule microarray, higher = more signal
[14] = change in splice reporter luminescence, either direction, cell-based, HEK293, spliceosome inhibition project, primary screen (AID 1101); conditions: HEK293 splicing luciferase reporter, 24 h, higher = more signal, called active from +8 up or from −8 down;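 further: HEK293 cells carrying a splicing-competent luciferase reporter gene; test concentration not given here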
[15] = target: Fibroblast growth factor 10 (Homo sapiens) (UniProt O15520); assay: compounds binding fibroblast growth factor 10 – biochemical, small-molecule microarray, 635 nm fluorescence, primary screen (AID 1102); conditions: FGF10 binding, fluorescence 635 nm, higher = more signal
[16] = test system: glycogen synthase kinase-3 (GSK3A per assay name; protocol says GSK3B); assay: compounds binding glycogen synthase kinase-3 – biochemical, small-molecule microarray, 635 nm fluorescence, GSK3A, primary screen (AID 1103); conditions: fluorescence 635 nm, higher = more signal; further: the record names both GSK3A and GSK3B
[17] = target: Epidermal growth factor receptor (Homo sapiens) (UniProt P00533); assay: compounds binding epidermal growth factor receptor – biochemical, small-molecule microarray, 635 nm fluorescence, primary screen (AID 1104); conditions: EGFR binding, higher = more signal;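 further: score merges 667 nm emission intensity with spot signal to noise over triplicate slides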
[18] = target: Follistatin-related protein 3 (Homo sapiens) (UniProt O95633); assay: compounds binding follistatin-related protein 3 – biochemical, small-molecule microarray, 635 nm fluorescence, primary screen (AID 1105); conditions: FSTL3 binding, higher = more signal;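 further: score merges emission near 667 nm and signal to noise per printed spot across three slides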
[19] = target: Dickkopf-related protein 1 (Homo sapiens) (UniProt O94907); assay: small molecules binding DKK1 protein – biochemical, small-molecule microarray, 635 nm fluorescence scan, primary screen (AID 1106); conditions: higher = more signal;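 further: score merges emission near 667 nm with signal to noise over three replicate slides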
[20] = test system: Inhibin beta A chain (activin A); assay: small molecules binding activin A – biochemical, small-molecule microarray, 635 nm fluorescence scan, primary screen (AID 1107); conditions: INHBA, higher = more signal;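 further: mouse activin A protein probed at 4.33 µg/mL on printed slides; score merges bound-protein fluorescence near 667 nm with spot signal-to-noise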

Sequence of Fibroblast growth factor 10 (Homo sapiens) (O15520 whole entry, looked up): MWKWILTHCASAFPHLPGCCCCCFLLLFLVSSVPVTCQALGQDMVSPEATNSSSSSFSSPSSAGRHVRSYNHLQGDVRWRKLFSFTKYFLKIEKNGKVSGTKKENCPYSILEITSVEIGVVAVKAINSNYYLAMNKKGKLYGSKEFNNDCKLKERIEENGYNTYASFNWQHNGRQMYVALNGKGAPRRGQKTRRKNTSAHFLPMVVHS
Sequence of Dickkopf-related protein 1 (Homo sapiens) (O94907 whole entry, looked up): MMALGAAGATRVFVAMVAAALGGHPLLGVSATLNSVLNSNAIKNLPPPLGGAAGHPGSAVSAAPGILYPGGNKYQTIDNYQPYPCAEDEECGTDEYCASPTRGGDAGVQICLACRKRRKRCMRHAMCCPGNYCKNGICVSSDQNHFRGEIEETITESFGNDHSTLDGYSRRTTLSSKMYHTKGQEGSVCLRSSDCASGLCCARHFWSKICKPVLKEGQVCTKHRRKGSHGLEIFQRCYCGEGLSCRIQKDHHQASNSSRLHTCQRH
Sequence of Torsin-1A-interacting protein 2 (Homo sapiens) (Q8NFQ8 whole entry, looked up): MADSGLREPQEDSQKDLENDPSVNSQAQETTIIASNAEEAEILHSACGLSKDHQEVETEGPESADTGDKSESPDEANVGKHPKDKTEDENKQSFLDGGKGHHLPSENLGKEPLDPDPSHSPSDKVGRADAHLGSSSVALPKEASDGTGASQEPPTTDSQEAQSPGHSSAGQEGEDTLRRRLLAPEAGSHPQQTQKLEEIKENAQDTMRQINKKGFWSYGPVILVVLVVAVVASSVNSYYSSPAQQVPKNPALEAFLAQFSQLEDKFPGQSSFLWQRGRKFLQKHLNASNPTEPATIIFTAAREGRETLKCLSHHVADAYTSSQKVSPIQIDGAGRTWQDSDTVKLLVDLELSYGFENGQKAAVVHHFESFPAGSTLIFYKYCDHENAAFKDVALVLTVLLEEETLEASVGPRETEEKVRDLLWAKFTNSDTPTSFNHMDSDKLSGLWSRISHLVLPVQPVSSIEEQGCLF
Sequence of Follistatin-related protein 3 (Homo sapiens) (O95633 whole entry, looked up): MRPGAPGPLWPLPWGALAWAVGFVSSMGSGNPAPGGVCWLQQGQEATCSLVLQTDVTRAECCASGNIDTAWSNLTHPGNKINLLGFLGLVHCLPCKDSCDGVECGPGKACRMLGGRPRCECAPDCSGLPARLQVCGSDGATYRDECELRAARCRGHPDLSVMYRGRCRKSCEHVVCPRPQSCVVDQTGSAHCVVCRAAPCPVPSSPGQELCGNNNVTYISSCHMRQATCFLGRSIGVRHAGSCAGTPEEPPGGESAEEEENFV
Sequence of Neurogenic locus notch homolog protein 3 (Homo sapiens) (Q9UM47 whole entry, looked up): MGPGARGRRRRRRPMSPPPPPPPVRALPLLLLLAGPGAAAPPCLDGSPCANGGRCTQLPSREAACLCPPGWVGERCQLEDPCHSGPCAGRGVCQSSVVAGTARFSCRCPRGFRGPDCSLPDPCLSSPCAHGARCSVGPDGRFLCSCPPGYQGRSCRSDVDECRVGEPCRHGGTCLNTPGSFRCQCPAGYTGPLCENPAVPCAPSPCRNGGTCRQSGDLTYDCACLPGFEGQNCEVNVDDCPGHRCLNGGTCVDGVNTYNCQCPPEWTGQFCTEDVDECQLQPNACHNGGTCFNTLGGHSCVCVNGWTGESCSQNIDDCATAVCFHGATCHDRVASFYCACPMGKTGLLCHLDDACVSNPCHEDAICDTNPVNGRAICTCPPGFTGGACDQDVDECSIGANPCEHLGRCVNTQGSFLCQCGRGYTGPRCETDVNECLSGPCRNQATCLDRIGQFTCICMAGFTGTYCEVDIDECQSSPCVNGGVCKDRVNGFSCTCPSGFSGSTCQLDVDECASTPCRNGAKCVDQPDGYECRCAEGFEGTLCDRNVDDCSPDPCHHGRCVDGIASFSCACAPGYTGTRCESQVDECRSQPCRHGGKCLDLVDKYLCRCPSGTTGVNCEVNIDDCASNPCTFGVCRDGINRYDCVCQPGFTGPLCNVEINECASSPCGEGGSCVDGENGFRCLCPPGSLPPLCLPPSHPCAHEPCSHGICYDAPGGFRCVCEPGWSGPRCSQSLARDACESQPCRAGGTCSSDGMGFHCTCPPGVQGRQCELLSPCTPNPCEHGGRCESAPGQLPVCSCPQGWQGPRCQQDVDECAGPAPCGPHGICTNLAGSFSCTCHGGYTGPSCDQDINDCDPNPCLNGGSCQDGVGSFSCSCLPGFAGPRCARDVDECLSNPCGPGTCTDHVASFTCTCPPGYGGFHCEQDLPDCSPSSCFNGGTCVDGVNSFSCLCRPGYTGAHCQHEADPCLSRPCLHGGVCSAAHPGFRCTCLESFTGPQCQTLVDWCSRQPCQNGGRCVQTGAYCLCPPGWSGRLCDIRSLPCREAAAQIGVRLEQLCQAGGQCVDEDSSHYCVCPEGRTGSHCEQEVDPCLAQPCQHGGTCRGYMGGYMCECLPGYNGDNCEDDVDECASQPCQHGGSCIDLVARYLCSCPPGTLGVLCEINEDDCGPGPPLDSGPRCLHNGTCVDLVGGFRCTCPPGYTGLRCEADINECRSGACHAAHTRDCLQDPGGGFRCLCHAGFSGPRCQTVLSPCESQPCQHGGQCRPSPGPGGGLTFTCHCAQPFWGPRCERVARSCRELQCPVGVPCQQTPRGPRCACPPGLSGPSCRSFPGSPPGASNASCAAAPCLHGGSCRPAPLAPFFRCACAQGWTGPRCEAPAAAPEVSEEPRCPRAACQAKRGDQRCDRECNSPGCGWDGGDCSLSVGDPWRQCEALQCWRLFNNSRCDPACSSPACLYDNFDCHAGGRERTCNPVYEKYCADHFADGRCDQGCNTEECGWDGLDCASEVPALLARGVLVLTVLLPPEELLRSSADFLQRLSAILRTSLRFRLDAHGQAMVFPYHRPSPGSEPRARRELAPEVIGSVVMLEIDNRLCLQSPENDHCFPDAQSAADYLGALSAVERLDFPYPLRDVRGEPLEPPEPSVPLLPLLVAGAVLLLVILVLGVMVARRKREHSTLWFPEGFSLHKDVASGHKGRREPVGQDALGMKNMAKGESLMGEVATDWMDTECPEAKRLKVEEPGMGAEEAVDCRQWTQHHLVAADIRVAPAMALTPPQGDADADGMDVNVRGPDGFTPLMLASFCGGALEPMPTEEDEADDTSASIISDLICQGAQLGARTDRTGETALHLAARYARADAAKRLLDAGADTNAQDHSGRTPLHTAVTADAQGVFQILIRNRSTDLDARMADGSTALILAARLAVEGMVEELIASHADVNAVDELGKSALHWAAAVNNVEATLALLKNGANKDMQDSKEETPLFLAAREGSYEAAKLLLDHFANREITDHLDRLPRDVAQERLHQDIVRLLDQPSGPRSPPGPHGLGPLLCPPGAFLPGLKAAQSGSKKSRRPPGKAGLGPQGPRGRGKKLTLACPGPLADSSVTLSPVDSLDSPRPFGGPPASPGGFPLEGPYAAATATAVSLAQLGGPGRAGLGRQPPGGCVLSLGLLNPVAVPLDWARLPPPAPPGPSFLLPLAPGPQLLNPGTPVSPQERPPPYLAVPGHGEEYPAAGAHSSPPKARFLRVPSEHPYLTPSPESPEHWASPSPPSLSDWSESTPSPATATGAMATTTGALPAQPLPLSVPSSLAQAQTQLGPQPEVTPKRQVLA
Sequence of Epidermal growth factor receptor (Homo sapiens) (P00533 whole entry, looked up): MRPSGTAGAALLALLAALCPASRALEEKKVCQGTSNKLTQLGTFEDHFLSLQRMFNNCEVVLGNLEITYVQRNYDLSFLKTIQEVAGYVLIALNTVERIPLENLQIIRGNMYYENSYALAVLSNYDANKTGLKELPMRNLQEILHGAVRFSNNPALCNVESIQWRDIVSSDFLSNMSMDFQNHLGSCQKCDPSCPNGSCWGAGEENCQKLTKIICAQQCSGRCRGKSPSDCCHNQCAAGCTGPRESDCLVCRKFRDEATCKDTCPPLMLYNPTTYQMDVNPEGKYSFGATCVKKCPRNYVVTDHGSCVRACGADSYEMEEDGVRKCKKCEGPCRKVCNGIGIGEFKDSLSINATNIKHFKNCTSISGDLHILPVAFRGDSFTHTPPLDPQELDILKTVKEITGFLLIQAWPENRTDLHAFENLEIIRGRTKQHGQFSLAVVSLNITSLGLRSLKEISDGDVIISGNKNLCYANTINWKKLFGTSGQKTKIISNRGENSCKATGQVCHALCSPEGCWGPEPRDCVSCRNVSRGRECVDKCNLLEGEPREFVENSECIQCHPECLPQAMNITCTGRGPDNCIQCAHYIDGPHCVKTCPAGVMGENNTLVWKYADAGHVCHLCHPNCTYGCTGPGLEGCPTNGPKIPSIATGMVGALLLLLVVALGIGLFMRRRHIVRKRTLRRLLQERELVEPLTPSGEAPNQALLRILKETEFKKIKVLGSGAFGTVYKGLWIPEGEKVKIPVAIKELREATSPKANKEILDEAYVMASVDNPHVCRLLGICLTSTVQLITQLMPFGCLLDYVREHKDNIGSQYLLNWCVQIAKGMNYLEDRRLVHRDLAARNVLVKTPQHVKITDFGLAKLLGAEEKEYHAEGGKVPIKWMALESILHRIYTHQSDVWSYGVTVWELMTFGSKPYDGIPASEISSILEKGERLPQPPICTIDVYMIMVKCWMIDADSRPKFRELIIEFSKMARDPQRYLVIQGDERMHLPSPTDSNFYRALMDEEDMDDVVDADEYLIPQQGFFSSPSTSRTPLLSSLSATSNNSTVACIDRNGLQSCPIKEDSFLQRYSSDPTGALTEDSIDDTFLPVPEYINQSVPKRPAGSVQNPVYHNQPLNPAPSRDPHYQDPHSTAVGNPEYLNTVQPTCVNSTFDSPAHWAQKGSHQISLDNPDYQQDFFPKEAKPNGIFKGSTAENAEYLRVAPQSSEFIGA

SMILES | composite z-score [1] | z-score [2] | z-score [3] | z-score [4] | composite z-score [5] | z-score [6] | composite z-score [7] | composite z-score [8] | composite z-score [9] | composite z-score [10] | composite z-score [11] | composite z-score [12] | composite z-score [13] | z-score [14] | composite z-score [15] | composite z-score [16] | composite z-score [17] | composite z-score [18] | composite z-score [19] | composite z-score [20]
O=c1cccc(-c2ccc(F)cc2)o1 | 0.777 | -1.28 (inactive) | -0.0295 (inactive) | -0.313 (inactive) | -0.326 | -0.428 (inactive) | -0.0591 | 0.245 | 0.784 | 0.132 | 0.347 | 0.328 | -0.3 | 0.362 (inactive) | 0.948 | 0.716 | 0.444 | 0.74 | 0.399 | 0.457
O=C1C[C@@](C(=O)NCC(F)(F)F)(c2ccc([N+](=O)[O-])cc2)[C@@H](c2ccc(CO)cc2)N1CC12CC3CC(CC(C3)C1)C2 | 1.55 | 0.263 (inactive) | -1.03 (inactive) | 1.77 (inactive) | 2.05 | -0.49 (inactive) | 0.426 | 1.26 | 0.614 | 0.751 | 1.4 | 1.09 | 0.957 | -2.11 (inactive) | 1.44 | 1.07 | 1.13 | 1.03 | 0.927 | 0.469
CCCCNC(=O)c1ccc(C#C[Si](C(C)C)(C(C)C)C(C)C)c(OC(C)=O)c1 | 0.613 | -0.272 (inactive) | -1.61 (inactive) | 0.645 (inactive) | 0.765 | -0.423 (inactive) | -0.0916 | 0.926 | 1.05 | -0.0208 | 0.28 | -0.0188 | -0.539 | -0.831 (inactive) | 0.832 | 0.807 | 1.36 | 1.49 | 0.784 | 1.59
CC(C)(C)OC(=O)CC[C@]12N=C(c3ccc(OCCCO)cc3)O[C@H]1c1ccccc1N(Cc1ccccc1)C2=O | 1.54 | 0.429 (inactive) | -1.1 (inactive) | 5.79 (inactive) | 2.72 | 0.911 (inactive) | 0.12 | 0.938 | 0.967 | -0.128 | 0.907 | 0.492 | 0.462 | -0.601 (inactive) | 1.18 | 1.26 | -0.0167 | 0.483 | 0.168 | 0.777
Cc1ccc(S[C@]2(C(=O)NCC(C)C)CC(=O)N(C3Cc4ccccc4C3)[C@@H]2c2ccc(CO)cc2I)cc1 | -0.409 | -0.766 (inactive) | -1.49 (inactive) | 1.51 (inactive) | 0.724 | -0.0979 (inactive) | 0.0349 | -1.45 | -0.933 | -0.294 | 1.35 | -0.126 | -0.0156 | -0.968 (inactive) | -0.767 | -0.61 | -0.821 | 0.594 | -1.02 | 0.847
C=C(CCCC)/C(=C/C[C@H](OC(C)=O)c1ccc(OCCO)cc1)c1cc(C(=O)OC)ccc1OC | 1.25 | 0.966 (inactive) | -0.628 (inactive) | -0.59 (inactive) | 2.36 | 0.54 (inactive) | -0.0238 | 0.917 | 0.563 | -0.115 | 1.58 | -0.131 | 0.104 | 0.0591 (inactive) | 1 | 0.699 | -0.616 | 0.613 | -0.304 | 0.562
C=C(CCCC)C(=O)CC[C@H](OC(=O)c1ccccc1-c1ccccc1C(=O)O)c1ccccc1OCCO | 0.774 | 0.604 (inactive) | -0.659 (inactive) | -0.918 (inactive) | 0.189 | 1.07 (inactive) | -0.183 | 0.512 | -0.025 | -0.162 | 0.855 | -0.475 | -0.336 | 2.02 (inactive) | 0.271 | -0.218 | -0.226 | -0.279 | 0.145 | 1.28
[N-]=[N+]=NCc1ccccc1C[C@]1(C(=O)N2CCOCC2)COC(c2ccc(OCCCO)cc2)=N1 | 1.5 | -0.486 (inactive) | -5.38 (inactive) | 32.4 (active) | 2.39 | 3.3 (inactive) | 0.273 | -0.296 | 0.364 | 0.0706 | 0.947 | 1.05 | 1.05 | -0.363 (inactive) | 0.396 | 0.935 | -0.505 | 0.0724 | -0.921 | 0.983
CCOC(=O)C[C@H]1[C@H](OC(=O)c2ccc(-c3ccccc3)cc2)[C@@H](NC(=O)CC(C)C)c2cc(OCCCO)ccc2N1C(=O)c1ccccc1 | 0.468 | 0.72 (inactive) | 1.4 (inactive) | 1.38 (inactive) | 1.49 | -0.513 (inactive) | -0.107 | 0.49 | 0.952 | 0.048 | 0.166 | 0.148 | -0.0525 | -0.493 (inactive) | 0.418 | -0.106 | -0.101 | 0.648 | 0.455 | 0.214
C=C(COC)C(=O)CC[C@H](OC(C)=O)c1ccc(OCCO)cc1 | 1.44 | 0.389 (inactive) | -2.5 (inactive) | -1.06 (inactive) | -0.451 | 1.39 (inactive) | -0.211 | 1.93 | 0.711 | -0.0387 | 0.761 | -0.0747 | -0.0486 | -1.5 (inactive) | 1.35 | -0.143 | -0.0056 | 0.576 | 0.722 | 0.136
